Experimental data from PubChem BioAssay AID1835 (Johns Hopkins Ion Channel Center, 2009).
Hit rate of the full screen: of about 2,400 compounds, about 750 (31%) were called active. The list shows a part of the results. Values without a mark were called inactive.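 Rule for the calls: active = median signal gain over dofetilide-blocked control wells reaching their mean plus 3 SD, so readout 1 at least 0; inactive = the rest.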

Biological target: Voltage-gated inwardly rectifying potassium channel KCNH2 (Homo sapiens) (UniProt Q12809)
Sequence (Q12809 whole entry, looked up): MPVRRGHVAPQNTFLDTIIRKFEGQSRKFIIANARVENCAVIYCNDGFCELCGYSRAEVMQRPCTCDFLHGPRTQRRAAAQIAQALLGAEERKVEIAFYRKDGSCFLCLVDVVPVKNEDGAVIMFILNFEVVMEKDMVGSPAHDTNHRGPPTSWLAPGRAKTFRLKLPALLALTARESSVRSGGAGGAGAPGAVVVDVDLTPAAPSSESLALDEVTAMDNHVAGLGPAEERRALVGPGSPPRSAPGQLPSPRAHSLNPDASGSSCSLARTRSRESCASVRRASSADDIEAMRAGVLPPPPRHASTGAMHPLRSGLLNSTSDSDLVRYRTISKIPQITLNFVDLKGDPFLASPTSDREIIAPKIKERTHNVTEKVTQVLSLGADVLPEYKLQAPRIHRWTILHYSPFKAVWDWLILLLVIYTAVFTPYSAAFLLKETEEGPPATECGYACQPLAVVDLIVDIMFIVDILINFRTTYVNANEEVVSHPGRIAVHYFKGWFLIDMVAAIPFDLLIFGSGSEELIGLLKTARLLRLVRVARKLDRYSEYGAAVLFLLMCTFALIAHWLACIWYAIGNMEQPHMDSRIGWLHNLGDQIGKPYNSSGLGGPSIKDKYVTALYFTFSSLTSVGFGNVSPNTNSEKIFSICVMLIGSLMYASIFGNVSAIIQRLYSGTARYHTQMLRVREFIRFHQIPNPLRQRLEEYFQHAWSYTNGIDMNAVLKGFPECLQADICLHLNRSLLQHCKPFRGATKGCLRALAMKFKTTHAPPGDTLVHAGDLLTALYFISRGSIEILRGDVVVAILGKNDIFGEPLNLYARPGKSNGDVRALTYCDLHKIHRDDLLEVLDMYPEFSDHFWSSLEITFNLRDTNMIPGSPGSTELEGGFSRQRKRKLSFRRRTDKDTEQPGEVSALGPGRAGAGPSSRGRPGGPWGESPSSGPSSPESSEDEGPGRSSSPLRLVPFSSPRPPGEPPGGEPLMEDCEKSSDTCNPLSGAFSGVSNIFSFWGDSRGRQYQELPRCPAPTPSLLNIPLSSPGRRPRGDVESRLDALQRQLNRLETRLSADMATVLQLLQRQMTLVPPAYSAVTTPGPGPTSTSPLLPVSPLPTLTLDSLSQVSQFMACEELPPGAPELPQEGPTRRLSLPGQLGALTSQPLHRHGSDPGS
Assay: modulators restoring hERG flux under dofetilide – cell-based, thallium flux, duplicate retest, dofetilide IC70, confirmation (AID 1835)
Conditions: hERG cell line, FluxOR thallium flux, dofetilide-blocked; at 10 µM; hits give high values

Row | SMILES | activity increase over dofetilide control, less the hit threshold
1 | Cc1ccc(OCC(=O)NC(=S)Nc2ccc(Br)cn2)cc1C | -13%
2 | O=C(CN1C(=O)COc2ccccc21)NNC(=O)Nc1ccccc1F | -22%
3 | C/C(=C/CCC(C)C1CCC2(C)C3CCC4C(C)(C)C(=O)CCC4(C)C3=CCC12C)C(=O)O (configuration not stated) | 15% (active)
4 | S=c1[nH]nc(-c2ccc(Cl)cc2)n1Cc1ccccc1 | -13%
5 | Cc1oc(/N=C/c2ccc(F)cc2)c(C#N)c1C | -20%
6 | CCCNS(=O)(=O)c1ccc(OCC(=O)Nc2ccc3c(c2)OCCO3)cc1 | -10%
7 | Nc1cc(-c2ccc(Br)cc2)[nH]n1 | -11%
8 | CCC(=O)N1CCN(c2nc(CC)nc3sc4c(c23)CCCC4)CC1 | -30%
9 | Cc1c(N2C(=O)/C(=C\c3ccccc3O)SC2=S)c(=O)n(-c2ccccc2)n1C | 14% (active)
10 | Cc1ccc(Nc2nc(C)cs2)cc1 | -16%
11 | O=C(/C=C/Nc1ccc(F)c(F)c1)c1cccs1 | -18%
12 | Cc1ccc(C(=O)CC(=O)COc2ccc(Cl)cc2C)cc1 | 24% (active)
13 | O=C(NCc1cccs1)C1CC(c2ccc(F)cc2)=NO1 (configuration not stated) | -24%
14 | O=S(=O)(Nc1ccc(O)c2ccccc12)c1ccc(F)cc1 | -58%
15 | CCOC(=O)C1=NN(C(=O)c2ccccc2)C(O)(c2ccc(C)cc2)C1 (configuration not stated) | 1% (active)
16 | COc1ccc(CC(=O)Nc2ccccc2Oc2ccccc2)cc1 | -13%
17 | COC(=O)/C=C1\S/C(=N/N=C/c2ccco2)NC1=O | -10%
18 | CCOC(=O)c1c(C)oc2cc(Br)c(OC)cc12 | -2%
19 | COC(=O)C1=C(C)NC2=C(C(=O)CCC2)C1c1ccc(-c2ccsc2C(=O)OC)o1 (configuration not stated) | 26% (active)
20 | COc1ccc(NC(=O)CN2C(=O)S/C(=C/c3cccn3-c3ccc(C(=O)O)cc3)C2=O)cc1 | 94% (active)
21 | CCOC(=O)Cc1csc(NC(=S)NC(=O)c2ccccc2Br)n1 | 22% (active)
22 | OC(COC(c1ccccc1)c1ccccc1)CN1CCCCC1 (configuration not stated) | -18%
23 | Cc1ccc(Cl)cc1NC(=O)COC(=O)c1ccccc1O | -10%
24 | CCOc1cccc(Nc2cc3n(c(=O)n2)CCc2cc(OC)c(OC)cc2-3)c1 | -22%
25 | Cc1cc(Br)c(NC(=O)COC(=O)C2CC2C)c(Br)c1 (configuration not stated) | -11%
26 | O=C(NC(=S)Nc1nc2ccccc2s1)c1cccs1 | 52% (active)

Row | SMILES | activity increase over dofetilide control, less the hit threshold
27 | Cc1cccc(N=Cc2cc(Br)cc(Cl)c2O)c1 | 5% (active)
28 | O=C(Nc1cccnc1)c1ccc(COc2cc(Cl)ccc2Cl)o1 | 0% (active)
29 | COc1ccc(C(=O)CC(=O)C(=O)Nc2ccccc2)cc1 | 5% (active)
30 | COc1ccc(C)cc1NC(=O)Nc1ccc(C(=O)N2CCCC2)cc1 | -5%
31 | CSc1nc2c(c(=O)[nH]1)C(c1ccc(Cl)cc1)CC(=O)N2 (configuration not stated) | 113% (active)
32 | CCCCN1C(=O)/C(=C2/Sc3ccc(Cl)cc3N2CC)SC1=S | 42% (active)
33 | Cc1ccc(CN2CCN(/N=C/c3ccc(O)c(O)c3)CC2)cc1 | 7% (active)
34 | Brc1ccc(Nc2nc(-c3cccnc3)cs2)cc1 | -12%
35 | COc1cccc(/C=N/n2c(SC)nnc2-c2ccccc2)c1O | -2%
36 | COC(=O)C1=C(C)N(CC2CCCO2)C(=O)/C1=C\c1ccc(O)cc1 (configuration not stated) | 8% (active)
37 | Oc1ccc(Cl)cc1C1=NNC(c2cccs2)C1 (configuration not stated) | 10% (active)
38 | CSc1nc2c(c(=O)[nH]1)C(c1ccccc1Cl)CC(=O)N2 (configuration not stated) | 17% (active)
39 | COC(=O)Oc1ccc(/C=C/C(=O)OC(C)C)cc1OC(=O)OC | 2% (active)
40 | Cc1[nH]c(=S)sc1Cc1ccc(Cl)c(Cl)c1 | -12%
41 | O=C(O)c1ccccc1NC(=O)c1cc2ccccc2oc1=O | 10% (active)
42 | O=C(NC(=S)NC1CCCc2ccccc21)c1ccco1 (configuration not stated) | 13% (active)
43 | Cc1cc(Cl)c(S(N)(=O)=O)cc1OCC(=O)NC1CCCCC1 | -8%
44 | COCCn1nnnc1C(c1ccc(C(F)(F)F)cc1)N1CCOCC1 (configuration not stated) | -20%
45 | O=C1C(=O)N(CCN2CCOCC2)C(c2cccnc2)/C1=C(/O)c1ccc(Cl)cc1 (configuration not stated) | -8%
46 | Cc1ccc(OCCC(=O)OC(C)C(=O)Nc2ccc(Cl)cn2)cc1 (configuration not stated) | -11%
47 | Cc1ccc(N2CCN(C(=O)N3CCCC3)CC2)cc1C | 5% (active)
48 | Oc1c(N=Nc2ccccn2)ccc2ccccc12 | -5%
49 | c1ccc(Oc2cccc(OCCn3cncn3)c2)cc1 | -4%
50 | O=C(c1ccco1)N(c1ccccn1)c1ccccn1 | -13%
51 | CC(C)(C)n1nnnc1C(c1cccs1)N1CCN(Cc2ccccc2)CC1 (configuration not stated) | -6%
52 | Cc1[nH]n(-c2cccc3ccccc23)c(=O)c1/C=N/c1sc2c(c1C#N)CCC2 | 3% (active)

Row | SMILES | activity increase over dofetilide control, less the hit threshold
53 | Cn1nnnc1Sc1ncnc2scc(-c3ccc(F)cc3)c12 | -12%
54 | O=C(COC(=O)c1cccs1)NCCN1C(=O)CSC1=O | -9%
55 | CCOc1ccc(NC(=S)NC(=O)c2ccco2)cc1 | 10% (active)
56 | CCCCN(C(=O)CNC(=O)c1cccs1)C(C(=O)NC1CCCC1)c1ccncc1 (configuration not stated) | -6%
57 | CNC(=O)c1ccc(NC(=O)CN2c3cccc4cccc(c34)S2(=O)=O)cc1 | 61% (active)
58 | O=C(N1CCOCC1)N1CCC(n2nnc3ccccc32)CC1 | -8%
59 | CC(=O)OCC1O[C@@H](O[C@@H]2C[C@H]3C(C)(C)[C@H](OC(C)=O)CC[C@]3(C)[C@H]3CC[C@]45C[C@]4(CC[C@H]5[C@@H](C)C[C@@H](O)[C@H](O)C(C)(C)O)[C@@]32C)[C@H](O)[C@@H](O)[C@@H]1O (some centres not stated) | 12% (active)
60 | O=C1CN(C(=O)COc2ccccc2F)c2ccccc2N1 | -17%
61 | CCOC(=O)N1CCN(C(=O)CSc2nnc(-c3ccccc3OC)o2)CC1 | -8%
62 | O=C(NC(=S)N(CCCCO)C1CCCCC1)c1sc2ccccc2c1Cl | 29% (active)
63 | CCCN1Cc2cccc(C(=O)NCc3cccs3)c2C1=O | -21%
64 | COC(=O)c1c(NC(=O)C(C)(C)C)csc1C | -11%
65 | COc1cc(OC)cc(C(=O)NC(=S)Nc2ccc(NC(=O)c3ccco3)cc2)c1 | -15%
66 | CCn1c2ccccc2c2cc(NC(=O)COc3ccccc3)ccc21 | -20%
67 | Cc1cccnc1NC(=O)c1csnn1 | -3%
68 | Cc1ccc(/C=N/NC(=O)c2cc(-c3ccncc3)nc3ccccc23)o1 | -22%
69 | CC1CCCC(NC(=S)NC(=O)c2cncc(Br)c2)C1C (configuration not stated) | -10%
70 | CCOC(=O)c1c(C)cccc1OCC(N)=O | -16%
71 | COc1ccc(OC)c(S(=O)(=O)Nc2ccc(O)c3ccccc23)c1 | -4%
72 | O=C(Nc1cccnc1)c1ccc(COc2ccccc2Br)o1 | -3%
73 | O=C(NCCCN1CCOCC1)c1ccc(CS(=O)(=O)Cc2ccccc2Cl)o1 | -11%
74 | COc1ccc(-c2ccc3c(N)c(C(=O)c4ccc(OC)c(OC)c4)sc3n2)cc1 | -9%
75 | S=c1[nH]c(-c2ccccc2)cs1 | 66% (active)
76 | CCOc1nc(-c2ccccc2)ccc1-c1noc(COC)n1 | -7%
77 | NC(=O)C1CCN(C(=O)CC(c2ccccc2)c2ccccc2)CC1 | -17%
78 | CC(=O)c1c(C)c2c(n1CCN(C)C)CCCC2 | 2% (active)

Row | SMILES | activity increase over dofetilide control, less the hit threshold
79 | Cc1nn(CCC#N)c2nc(-c3ccccc3)cc(C(F)(F)F)c12 | -11%
80 | CC(/C=C1\SC(=S)N(NS(=O)(=O)c2ccccc2)C1=O)=C\c1ccccc1 | 15% (active)
81 | Cc1ccc(/C=N/Nc2ccc(C(=O)O)cc2)o1 | 1% (active)
82 | CC(C)C(NC(=O)c1ccccc1)C(=O)N/N=C\c1ccco1 (configuration not stated) | -17%
83 | O=C(NCc1ccc(Cl)cc1)C1CCN(S(=O)(=O)c2cccc3nonc23)CC1 | -5%
84 | CC(C)(C)c1csc(NNC(=O)c2ccc(Cl)cc2)n1 | -3%
85 | O=C(N/N=C/c1cc(Cl)ccc1O)c1ccccc1Br | -3%
86 | CCOc1cc(-n2ncc(C#N)c2N)nc(SC)n1 | -12%
87 | O=C(NC(=S)Nc1cccc(Cl)c1N1CCCCC1)c1ccco1 | 52% (active)
88 | COc1ccc(C(=O)NN/C(C)=C/C(=O)c2ccccc2)cc1 | -26%
89 | Cc1ccc(-c2nnn(CC(=O)N(CC3CCCO3)C(C(=O)NC3CCCC3)c3ccc(O)cc3)n2)o1 (configuration not stated) | -7%
90 | CC1CCC(N2CCN(C(=O)c3ccccc3F)CC2)CC1 (configuration not stated) | -6%
91 | O=C(COc1ccccc1)Nc1ccc(F)cc1 | -27%
92 | CCc1nnc(NC(=O)c2c(C)nn(-c3ccccc3)c2Cl)s1 | -16%
93 | O=C(NC(=S)Nc1cccc(C(F)(F)F)c1)c1csnn1 | 102% (active)
94 | CCOc1cc(N2CCCC2)ccc1[N+](=O)[O-] | -3%
95 | Cn1cnnc1SCC(=O)NCc1ccccc1 | -20%
96 | CCC(=O)N1c2ccc(C)cc2C2=NNC(=S)NC21O (configuration not stated) | -6%
97 | COC(=O)c1sc(NC(=S)NC(=O)c2ccccc2C)nc1C | 26% (active)
98 | S=c1nc(-c2ccc(Br)cc2)[nH]c2ccccc12 | 50% (active)
99 | CCCCCN(C(=O)CCC(=O)OCC(=O)N(C)C1CCCCC1)c1c(N)n(CCCC)c(=O)[nH]c1=O | -12%
100 | CCCN(C(=O)c1ccco1)c1nnc(-c2ccncc2)s1 | 5% (active)
101 | Cc1cccc(Cn2c(O)c(N=NC(=S)Nc3ccccc3F)c3ccccc32)c1 | 4% (active)
102 | CCCCc1c(C)[nH]c(C(=O)OCC)c1C | -14%
